Assay results taken from PubChem BioAssay (NCI).
Compounds without any hit were thinned out: in the full panel of roughly 83,000, 20% have a hit.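 Activity criterion: percent growth below 10, measured after cells in 96-well plates were exposed to a single compound concentration for 48 hours.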 Active and inactive are the calls of the source.

Key:
Assay in all cases: NCI-60 one-dose screen, 48 h (100 = growth as untreated, 0 = no growth, -100 = all killed)
Settings in all cases: 10 µM unless noted
NCI-H23 lung = system: NCI-H23 lung
NCI-H226 lung = system: NCI-H226 lung
NCI-H322M lung = system: NCI-H322M lung
HOP-62 NSCLC = system: HOP-62 NSCLC
NCI-H460 lung = system: NCI-H460 lung
HOP-92 NSCLC = system: HOP-92 NSCLC
NCI-H522 lung = system: NCI-H522 lung
A549/ATCC NSCLC = system: A549/ATCC NSCLC
786-0 renal = system: 786-0 renal
COLO 205 colon = system: COLO 205 colon
DU-145 prostate = system: DU-145 prostate
K-562 leukemia = system: K-562 leukemia
MALME-3M melanoma = system: MALME-3M melanoma
MDA-MB-231 breast = system: MDA-MB-231 breast
RXF 393 renal = system: RXF 393 renal
SF-268 CNS = system: SF-268 CNS
SF-295 CNS = system: SF-295 CNS
SF-539 CNS = system: SF-539 CNS
UACC-257 melanoma = system: UACC-257 melanoma
M14 melanoma = system: M14 melanoma

Measured: growth

CCN(CC)c1ccc(/C=N/NC(=O)c2ccccc2Nc2ccnc(C(F)(F)F)c2)c(O)c1
active: NCI-H226 lung 8.93% | NCI-H460 lung 4.43% | SF-539 CNS -11.1% | M14 melanoma -17.4%
inactive: NCI-H23 lung 40.4% | NCI-H322M lung 39.7% | HOP-62 NSCLC 28% | HOP-92 NSCLC 19.9% | NCI-H522 lung 42.9% | A549/ATCC NSCLC 35.8% | 786-0 renal 16.6% | COLO 205 colon 25.7% | DU-145 prostate 20.7% | K-562 leukemia 62.9% | MALME-3M melanoma 45.3% | MDA-MB-231 breast 56.8% | RXF 393 renal 51.4% | SF-268 CNS 14.5% | SF-295 CNS 24.1% | UACC-257 melanoma 19.2%

CSc1nc(CC(C)C)c(C#N)c(=O)n1C
active: HOP-92 NSCLC 8.54%
inactive: NCI-H23 lung 66.8% | NCI-H226 lung 60.3% | NCI-H322M lung 84.7% | HOP-62 NSCLC 79.3% | NCI-H460 lung 83.3% | NCI-H522 lung 39.2% | 786-0 renal 57.9% | COLO 205 colon 43.3% | DU-145 prostate 70.7% | K-562 leukemia 68.8% | MALME-3M melanoma 58.4% | MDA-MB-231 breast 47.3% | RXF 393 renal 58.7% | SF-268 CNS 65.7% | SF-295 CNS 73.9% | SF-539 CNS 75.9% | UACC-257 melanoma 78.6% | M14 melanoma 70.7%

COc1ccc2c(c1)C(c1c[nH]c3ccccc13)(c1c[nH]c3ccccc13)CCO2
inactive: NCI-H23 lung 53.3% | NCI-H226 lung 64.1% | NCI-H322M lung 66.1% | HOP-62 NSCLC 49.1% | NCI-H460 lung 47.4% | HOP-92 NSCLC 35.6% | 786-0 renal 58.8% | COLO 205 colon 39.9% | DU-145 prostate 74.6% | K-562 leukemia 29.5% | MALME-3M melanoma 88.8% | MDA-MB-231 breast 35.1% | RXF 393 renal 76.1% | SF-268 CNS 52.2% | SF-295 CNS 36.6% | SF-539 CNS 71.7% | UACC-257 melanoma 48.1% | M14 melanoma 39.7%
active: NCI-H522 lung 6.18%

CN1CCN(c2ccc(Nc3ncc4[nH]c(=O)n(Cc5ccccc5N)c4n3)cc2)CC1
inactive: NCI-H23 lung 97.5% | NCI-H226 lung 80.3% | NCI-H322M lung 100% | HOP-62 NSCLC 77.8% | NCI-H460 lung 102% | HOP-92 NSCLC 85.5% | NCI-H522 lung 77.1% | 786-0 renal 84.1% | COLO 205 colon 107% | DU-145 prostate 103% | K-562 leukemia 69.8% | MALME-3M melanoma 83.9% | MDA-MB-231 breast 83.8% | RXF 393 renal 83.8% | SF-268 CNS 72.8% | SF-295 CNS 98.2% | SF-539 CNS 80.9% | UACC-257 melanoma 112% | M14 melanoma 95.9%

COc1ccccc1/C=C/C1=C(C)CCC(c2ccccc2OC)C1C (stereo unspecified)
active: NCI-H460 lung 3.73% | HOP-92 NSCLC -35% | NCI-H522 lung -45% | COLO 205 colon -45.3% | DU-145 prostate -8.51% | SF-295 CNS -45.9% | SF-539 CNS 0.327% | M14 melanoma -10.7%
inactive: NCI-H23 lung 26.8% | NCI-H226 lung 45.8% | NCI-H322M lung 33.4% | HOP-62 NSCLC 17.3% | A549/ATCC NSCLC 21.2% | 786-0 renal 12% | K-562 leukemia 18.2% | MALME-3M melanoma 80.9% | MDA-MB-231 breast 17.2% | RXF 393 renal 28.5% | SF-268 CNS 16.3% | UACC-257 melanoma 57.9%

C=C1/C(=C\C=C2/CCC[C@]3(C)[C@@H]([C@H](C)CCCC(C)(C)O)CC[C@@H]23)C[C@@H](OC(=O)CBr)C[C@@H]1O
active: HOP-92 NSCLC -67.5% | NCI-H522 lung -68.8% | 786-0 renal 6.95% | MALME-3M melanoma -67.3% | SF-539 CNS -43.1%
inactive: NCI-H23 lung 37.7% | NCI-H226 lung 45.2% | NCI-H322M lung 94% | HOP-62 NSCLC 83.8% | NCI-H460 lung 92.1% | A549/ATCC NSCLC 66% | COLO 205 colon 19.4% | DU-145 prostate 92.7% | K-562 leukemia 30.8% | MDA-MB-231 breast 20.5% | RXF 393 renal 93.3% | SF-268 CNS 18% | SF-295 CNS 94.6% | UACC-257 melanoma 99.3% | M14 melanoma 84.4%

Nc1ncc(-c2ccc3ncnc(N4CCc5cc(F)c(Cl)cc54)c3c2)cc1C(F)(F)F
active: RXF 393 renal -33.6% | SF-539 CNS 8.36%
inactive: NCI-H23 lung 47.6% | NCI-H226 lung 28.3% | NCI-H322M lung 19.8% | HOP-62 NSCLC 33.1% | NCI-H460 lung 28.2% | HOP-92 NSCLC 10.1% | NCI-H522 lung 20.3% | A549/ATCC NSCLC 21.4% | 786-0 renal 15.8% | COLO 205 colon 41.8% | DU-145 prostate 33.5% | K-562 leukemia 15% | MALME-3M melanoma 13.6% | MDA-MB-231 breast 23.9% | SF-268 CNS 34.1% | SF-295 CNS 26% | UACC-257 melanoma 48.2% | M14 melanoma 33.8%

CC(Cc1cccc2ccccc12)C(N)=O (stereo unspecified)
inactive: NCI-H23 lung 99.9% | NCI-H226 lung 100% | NCI-H322M lung 98.1% | HOP-62 NSCLC 94.6% | NCI-H460 lung 110% | HOP-92 NSCLC 81.1% | NCI-H522 lung 96.6% | 786-0 renal 97.7% | COLO 205 colon 111% | DU-145 prostate 110% | K-562 leukemia 104% | MALME-3M melanoma 111% | MDA-MB-231 breast 100% | RXF 393 renal 113% | SF-268 CNS 106% | SF-295 CNS 100% | SF-539 CNS 96.6% | UACC-257 melanoma 104% | M14 melanoma 108%
